Assay [1] has as its target Acetylcholinesterase (Homo sapiens) (UniProt P22303). The experiment in a line: Acetylcholinesterase (AChE) small molecule antagonists: enzyme-based qHTS assay (AID 1347397; calls by dose curve; note: nearly all actives have a fitted effect of over 55% in size; note: potency is the fitted concentration of half-maximal effect). As to conditions: Potency: AChE enzyme activity inhibition; outcome: AChE enzyme activity inhibition. The method, boiled down:
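Colorimetric DTNB read-out of thiocholine released from acetylthiocholine by recombinant human AChE (50 mU/mL as dispensed). Compounds were preincubated 30 min at RT before substrate/DTNB addition, with a 10 min RT reaction.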
(In qHTS, concentration-response curves come from the screen itself.)

Assay [2] has the same target. Description: Acetylcholinesterase (AChE) small molecule antagonists: fluorescence cell-based qHTS assay (AID 1347398; calls by dose curve; note: nearly all actives have a fitted effect of over 50% in size; note: potency is the fitted concentration of half-maximal effect). As to conditions: Potency: AChE activity; outcome: AChE activity. The gist of the method: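 SH-SY5Y, 2,000 cells/well, attached overnight; cmpd 30 min 37 C; acetylthiocholine/Thiolite Green cocktail 40 min RT; fluorescence Ex/Em 490/520 nm.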
The target is the same in assay [3]. Description: Acetylcholinesterase (AChE) small molecule antagonists: enzyme-based qHTS assay with human liver microsomes (AID 1347399; calls by dose curve; note: nearly all actives have a fitted effect of over 60% in size; note: potency is the fitted concentration of half-maximal effect). As to conditions: Potency: qHTS inhibition; outcome: qHTS inhibition. The method, boiled down: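 Recombinant human AChE (50 mU/mL in the enzyme mix) and human liver microsomes (0.25 mg/mL final) were preincubated with compound and NADPH (0.25 mg/mL final) for 30 min at 37 C. Acetylthiocholine/DTNB was then added; thiocholine was read colorimetrically after 10 min at room temperature.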

Assay [4] addresses Cytochrome P450 2D6 (Homo sapiens) (UniProt P10635). Description: Cytochrome P450 Family 2 Subfamily D Member 6 (CYP2D6) small molecule antagonists: luciferase reporter qHTS assay (AID 1671196). Note: nearly all actives have a fitted effect of over 50% in size. Note: potency is the fitted concentration of half-maximal effect. The method, boiled down: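 Luminogenic proluciferin substrate, CYP2D6 enzyme; 10 min RT preincubation with compound, NADPH regeneration system added, 1 h RT. Stop/detection reagent, 20 min RT, luminescence read (RLU). Signal proportional to CYP activity.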

The target of assay [5] is Cytochrome P450 2C19 (Homo sapiens) (UniProt P33261). Description: Cytochrome P450 Family 2 Subfamily C Member 19 (CYP2C19) small molecule antagonists: luciferase reporter qHTS assay (AID 1671197). Note: nearly all actives have a fitted effect of over 65% in size. Note: potency is the fitted concentration of half-maximal effect. The method, boiled down:
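Light output is proportional to CYP2C19 activity: proluciferin substrate is converted to luciferin, then detected by a luciferin detection reagent that also stops the 1 h, 37C NADPH-driven reaction. Ketoconazole serves as positive control.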

The target of assay [6] is Cytochrome P450 2C9 (Homo sapiens) (UniProt P11712). Description: Cytochrome P450 Family 2 Subfamily C Member 9 (CYP2C9) small molecule antagonists: luciferase reporter qHTS assay (AID 1671198). Note: nearly all actives have a fitted effect of over 50% in size. Note: potency is the fitted concentration of half-maximal effect. The method, boiled down:
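P450-Glo proluciferin substrate with CYP2C9 enzyme; 10 min RT preincubation, then NADPH regeneration 1 h at 37C; luciferin detection reagent 20 min RT, luminescence in relative luminescence units.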
For orientation: A reporter such as luciferase makes a cellular process visible.

In assay [7] the target is Cytochrome P450 1A2 (Homo sapiens) (UniProt P05177). Description: Cytochrome P450 Family 1 Subfamily A Member 2 (CYP1A2) small molecule antagonists: luciferase reporter qHTS assay (AID 1671199). Note: nearly all actives have a fitted effect of over 50% in size. Note: potency is the fitted concentration of half-maximal effect. The method, boiled down:
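Luminescence readout (relative luminescence units) after luciferin detection reagent, 20 min RT. Preceded by 1 h room-temperature CYP1A2 reaction with NADPH regeneration solution following 10 min compound preincubation with enzyme and proluciferin substrate. Furafylline positive control.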

Assay [8] addresses Voltage-gated inwardly rectifying potassium channel KCNH2 (Homo sapiens) (UniProt Q12809). The experiment in a line: Human Ether-a-go-go-Related Gene (hERG) channel small molecule antagonists: fluorescence cell-based qHTS assay (AID 1671200). The method, boiled down:
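Quantitative HTS in hERG-U2OS cells: thallium entry through the channel reports activity, read as continuous 480/540 nm fluorescence over 2 min after stimulus addition.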
(In general: Block of hERG is tested as a sign of cardiac risk.)

Assay [9] addresses Cytochrome P450 3A4 (Homo sapiens) (UniProt P08684). The experiment in a line: Cytochrome P450 Family 3 Subfamily A Member 4 (CYP3A4) small molecule antagonists: luciferase reporter qHTS assay (AID 1671201). The method, boiled down:
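Inhibition of CYP3A4 is measured as loss of light: the enzyme converts a proluciferin substrate to luciferin, detected luminescently. Reaction ran 1 h at room temperature with NADPH regeneration after a 10 min compound preincubation.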

From PubChem BioAssay (Tox21) come the findings set out here.

Where “and” joins values, the source holds several entries; their conditions need not be identical. Equal values may be shown once. Records with an inconclusive call do not appear. Some structures have more than one record in an assay (separate samples or runs), and their calls can disagree. Calls of active or inactive are those of the source. Unless noted, calls come from the whole dose curve; as a rule, active = well fitted curve in the direction sought with a large enough effect in the repeat runs; inconclusive = weak or mixed curves; inactive = no such curve, though single readings can be large; an effect the other way counts as inactive or inconclusive.

Chain of Cytochrome P450 2C9 (Homo sapiens) (P11712 whole entry, looked up): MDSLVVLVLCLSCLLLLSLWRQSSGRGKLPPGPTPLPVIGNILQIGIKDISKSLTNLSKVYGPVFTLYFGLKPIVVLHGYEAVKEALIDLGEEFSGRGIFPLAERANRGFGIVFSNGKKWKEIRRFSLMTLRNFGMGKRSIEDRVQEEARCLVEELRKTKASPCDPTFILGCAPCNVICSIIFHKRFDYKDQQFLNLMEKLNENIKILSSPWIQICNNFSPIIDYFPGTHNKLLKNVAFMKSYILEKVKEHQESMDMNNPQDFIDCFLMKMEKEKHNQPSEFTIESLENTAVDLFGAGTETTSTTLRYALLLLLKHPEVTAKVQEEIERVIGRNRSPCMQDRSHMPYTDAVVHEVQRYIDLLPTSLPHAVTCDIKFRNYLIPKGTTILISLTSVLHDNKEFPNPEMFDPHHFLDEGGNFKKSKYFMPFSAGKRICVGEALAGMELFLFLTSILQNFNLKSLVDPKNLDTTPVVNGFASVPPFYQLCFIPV
Chain of Acetylcholinesterase (Homo sapiens) (P22303 whole entry, looked up): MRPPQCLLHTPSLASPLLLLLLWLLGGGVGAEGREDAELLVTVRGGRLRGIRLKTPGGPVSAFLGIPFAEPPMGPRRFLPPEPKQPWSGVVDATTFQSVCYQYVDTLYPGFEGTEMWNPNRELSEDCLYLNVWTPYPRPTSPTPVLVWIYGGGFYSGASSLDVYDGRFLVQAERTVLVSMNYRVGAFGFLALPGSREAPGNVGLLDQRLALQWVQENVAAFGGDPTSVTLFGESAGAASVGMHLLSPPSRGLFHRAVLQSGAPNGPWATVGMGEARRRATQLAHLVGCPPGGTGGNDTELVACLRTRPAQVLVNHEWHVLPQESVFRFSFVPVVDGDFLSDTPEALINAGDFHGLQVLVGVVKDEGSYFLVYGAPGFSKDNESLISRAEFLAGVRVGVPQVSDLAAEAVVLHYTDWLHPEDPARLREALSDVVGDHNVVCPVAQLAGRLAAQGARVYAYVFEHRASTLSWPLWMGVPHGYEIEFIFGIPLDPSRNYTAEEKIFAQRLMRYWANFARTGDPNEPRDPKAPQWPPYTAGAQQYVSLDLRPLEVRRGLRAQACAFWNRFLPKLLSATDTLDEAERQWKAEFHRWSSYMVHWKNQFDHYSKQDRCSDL
Chain of Voltage-gated inwardly rectifying potassium channel KCNH2 (Homo sapiens) (Q12809 whole entry, looked up): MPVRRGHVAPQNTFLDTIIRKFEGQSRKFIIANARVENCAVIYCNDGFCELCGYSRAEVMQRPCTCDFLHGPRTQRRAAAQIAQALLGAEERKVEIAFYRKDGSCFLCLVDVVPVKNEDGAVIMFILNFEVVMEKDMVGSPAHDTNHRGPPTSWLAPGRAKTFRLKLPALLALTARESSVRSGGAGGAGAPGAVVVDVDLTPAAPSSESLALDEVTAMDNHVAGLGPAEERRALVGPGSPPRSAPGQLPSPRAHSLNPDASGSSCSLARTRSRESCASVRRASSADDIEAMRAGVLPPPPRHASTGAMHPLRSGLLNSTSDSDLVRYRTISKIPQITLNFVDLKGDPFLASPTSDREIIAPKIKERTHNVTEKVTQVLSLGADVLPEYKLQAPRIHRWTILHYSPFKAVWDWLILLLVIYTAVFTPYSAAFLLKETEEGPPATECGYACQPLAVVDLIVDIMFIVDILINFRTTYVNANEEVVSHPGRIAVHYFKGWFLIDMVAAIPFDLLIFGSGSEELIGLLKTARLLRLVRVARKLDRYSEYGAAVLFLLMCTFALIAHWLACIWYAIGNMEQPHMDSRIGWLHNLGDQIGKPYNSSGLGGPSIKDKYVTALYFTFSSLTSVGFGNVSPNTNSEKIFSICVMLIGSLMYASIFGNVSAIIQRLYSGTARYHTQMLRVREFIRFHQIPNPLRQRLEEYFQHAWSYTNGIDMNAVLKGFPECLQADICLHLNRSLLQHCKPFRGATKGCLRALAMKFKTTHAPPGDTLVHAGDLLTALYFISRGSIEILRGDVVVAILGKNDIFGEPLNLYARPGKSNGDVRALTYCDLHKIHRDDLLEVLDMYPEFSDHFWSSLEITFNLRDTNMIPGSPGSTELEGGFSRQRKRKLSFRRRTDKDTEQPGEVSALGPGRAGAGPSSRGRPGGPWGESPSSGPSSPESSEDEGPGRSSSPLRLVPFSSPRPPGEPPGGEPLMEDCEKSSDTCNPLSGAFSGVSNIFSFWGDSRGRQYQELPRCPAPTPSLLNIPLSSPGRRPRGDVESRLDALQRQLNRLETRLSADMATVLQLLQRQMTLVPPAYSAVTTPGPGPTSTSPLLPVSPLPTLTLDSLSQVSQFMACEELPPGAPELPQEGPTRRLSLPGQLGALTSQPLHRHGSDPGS
Chain of Cytochrome P450 2C19 (Homo sapiens) (P33261 whole entry, looked up): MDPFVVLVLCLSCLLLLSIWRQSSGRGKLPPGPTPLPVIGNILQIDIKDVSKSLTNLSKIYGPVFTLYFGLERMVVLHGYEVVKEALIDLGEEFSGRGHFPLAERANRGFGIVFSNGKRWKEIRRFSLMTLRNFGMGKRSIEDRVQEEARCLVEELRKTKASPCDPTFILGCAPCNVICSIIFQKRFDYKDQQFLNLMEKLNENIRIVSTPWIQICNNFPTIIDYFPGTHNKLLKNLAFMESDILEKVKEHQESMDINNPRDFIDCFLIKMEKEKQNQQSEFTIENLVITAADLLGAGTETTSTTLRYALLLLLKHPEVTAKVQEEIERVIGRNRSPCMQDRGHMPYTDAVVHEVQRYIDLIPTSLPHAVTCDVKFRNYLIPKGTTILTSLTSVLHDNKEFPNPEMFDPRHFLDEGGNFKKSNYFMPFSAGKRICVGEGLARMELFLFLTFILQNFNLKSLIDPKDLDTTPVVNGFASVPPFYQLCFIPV
Chain of Cytochrome P450 1A2 (Homo sapiens) (P05177 whole entry, looked up): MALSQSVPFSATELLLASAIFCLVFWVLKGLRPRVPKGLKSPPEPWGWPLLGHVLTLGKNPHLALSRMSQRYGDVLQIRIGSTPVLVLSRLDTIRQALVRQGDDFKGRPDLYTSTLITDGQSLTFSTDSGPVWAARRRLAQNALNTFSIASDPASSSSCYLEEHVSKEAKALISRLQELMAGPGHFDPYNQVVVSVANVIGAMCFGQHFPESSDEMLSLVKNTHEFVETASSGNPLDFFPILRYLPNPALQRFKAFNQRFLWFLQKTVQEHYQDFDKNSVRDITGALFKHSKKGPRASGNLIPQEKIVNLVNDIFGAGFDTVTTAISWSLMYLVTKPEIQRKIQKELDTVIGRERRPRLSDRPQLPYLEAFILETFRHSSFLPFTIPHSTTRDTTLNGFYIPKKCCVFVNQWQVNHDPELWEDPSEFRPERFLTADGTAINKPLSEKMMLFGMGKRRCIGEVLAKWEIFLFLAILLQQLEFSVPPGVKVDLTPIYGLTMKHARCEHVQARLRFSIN
Chain of Cytochrome P450 3A4 (Homo sapiens) (P08684 whole entry, looked up): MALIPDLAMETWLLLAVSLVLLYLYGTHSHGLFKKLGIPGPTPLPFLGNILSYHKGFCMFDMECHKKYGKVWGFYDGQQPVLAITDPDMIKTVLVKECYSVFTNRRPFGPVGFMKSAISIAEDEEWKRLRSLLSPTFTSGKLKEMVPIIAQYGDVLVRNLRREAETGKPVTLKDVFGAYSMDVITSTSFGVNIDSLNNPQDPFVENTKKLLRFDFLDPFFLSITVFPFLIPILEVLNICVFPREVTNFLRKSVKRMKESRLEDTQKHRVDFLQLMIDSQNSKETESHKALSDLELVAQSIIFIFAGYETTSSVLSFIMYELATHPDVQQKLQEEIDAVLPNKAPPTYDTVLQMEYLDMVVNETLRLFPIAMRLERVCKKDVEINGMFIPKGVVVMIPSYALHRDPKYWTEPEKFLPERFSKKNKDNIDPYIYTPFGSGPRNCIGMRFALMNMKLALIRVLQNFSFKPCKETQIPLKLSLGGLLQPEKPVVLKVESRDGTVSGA
Chain of Cytochrome P450 2D6 (Homo sapiens) (P10635 whole entry, looked up): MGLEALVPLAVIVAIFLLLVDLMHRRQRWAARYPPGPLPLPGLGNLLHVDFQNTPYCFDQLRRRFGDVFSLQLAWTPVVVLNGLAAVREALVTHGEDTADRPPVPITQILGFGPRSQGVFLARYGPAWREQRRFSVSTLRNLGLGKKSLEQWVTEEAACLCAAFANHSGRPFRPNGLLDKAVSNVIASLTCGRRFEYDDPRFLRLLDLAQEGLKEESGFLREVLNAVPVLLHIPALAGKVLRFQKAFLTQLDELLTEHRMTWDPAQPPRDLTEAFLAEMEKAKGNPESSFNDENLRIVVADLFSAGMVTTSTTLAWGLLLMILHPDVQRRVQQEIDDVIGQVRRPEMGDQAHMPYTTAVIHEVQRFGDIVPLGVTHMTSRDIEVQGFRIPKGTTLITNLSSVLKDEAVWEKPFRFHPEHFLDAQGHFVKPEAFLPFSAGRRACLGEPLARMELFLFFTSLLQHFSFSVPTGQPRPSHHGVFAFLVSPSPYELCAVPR

Turning to `OC[P+](CO)(CO)CO`, the Potency entry in assay [1], in assay [2], in assay [3], in assay [4], in assay [5] and in assay [6] was “inactive” in each case. Also, the Potency result in assay [7], in assay [8] and in [9] was “inactive” throughout.

With `O=C(O)c1ccc(=O)[nH]c1`, the Potency entry in assay [1], in assay [2], in [3], in assay [4], in [5] and in assay [6] was “inactive” each time. Moreover, the Potency entry in assay [7], in [8] and in assay [9] was “inactive” throughout.

For the compound `c1ccc2c(c1)sc1ccccc12`, the Potency entry in assay [1], in [2], in [3], in [4], in [6] and in assay [8] was “inactive” in each case. Moreover, the Potency result in assay [9] was “inactive”. Further, the Potency in assay [5] was 39.9 µM (active) and inactive; in assay [7], 3.17 µM (active) and 2.57 µM (active).

On to `O=C(Cc1ccccc1)OCCc1ccccc1`, for which the Potency result in assay [1], in assay [2], in assay [3], in [4], in assay [8] and in assay [9] was “inactive” throughout. Moreover, the Potency in [5] is 2.52 µM (active); in assay [6], 20 µM (active); in assay [7] it was 10 µM (active).

On to `OCC1CO1` (stereo unspecified), for which the Potency entry in assay [1], in assay [2], in assay [3], in [4], in [5] and in assay [6] was “inactive” in each case. Besides, the Potency result in [7], in [8] and in assay [9] was “inactive” in each case.

With `CCOP(=O)(O)C(N)=O`, the Potency result in assay [1], in [2], in assay [3], in assay [4], in assay [5] and in assay [6] was “inactive” in each case. The Potency result in [7], in assay [8] and in assay [9] was “inactive” in each case.

For the compound `CC(C)(C)NCC(O)c1ccccc1Cl` (stereo unspecified), the Potency entry in assay [1], in assay [2], in assay [3], in assay [5], in [6] and in [7] was “inactive” throughout. In addition, the Potency result in assay [8] and in assay [9] was “inactive” each time. For the same compound, the Potency in [4] was 9.77 µM (active).

As to `O=C=NC1CCCCC1`, the Potency entry in assay [1], in assay [2], in [3], in assay [4], in assay [5] and in assay [6] was “inactive” each time. In addition, the Potency result in assay [7], in assay [8] and in [9] was “inactive” each time.

With `CCCN(CCC)c1c([N+](=O)[O-])cc(C(C)C)cc1[N+](=O)[O-]`, the Potency entry in assay [1], in [2], in [3], in [4] and in [8] was “inactive” in each case. For the same compound, the Potency in [5] is 8.75 µM (active) and 5.03 µM (active); in [6], 27.7 µM (active) and 31.7 µM (active); in [7], 27.7 µM (active) and 35.6 µM (active).

Take `CC(C)C1(C)N=C(c2ncccc2C(=O)O)NC1=O` (stereo unspecified): the Potency result in [1], in assay [2], in assay [3], in [4], in [5] and in [6] was “inactive” throughout. In addition, the Potency result in [7], in assay [8] and in assay [9] was “inactive” throughout.

In the case of `C[C@H]1[C@@H]2Cc3ccc(O)cc3[C@@]1(C)CCN2C`, the Potency is 33.9 µM (active) in [1]; 2.14 µM (active) in assay [2]; 191 µM (active) in assay [3]; 33.9 µM (active) in [4]; 53.8 µM (active) in assay [5]. Moreover, the Potency result in [6], in assay [7], in assay [8] and in assay [9] was “inactive” in each case.

For `COc1cc(CC(C)N)c(OC)cc1Br` (stereo unspecified), the Potency result in assay [1], in assay [2], in assay [3], in [5], in assay [6] and in [8] was “inactive” each time. Moreover, the Potency in [4] is 26 µM (active); in assay [7], 5.2 µM (active).

In the case of `Nc1ccccc1C(=O)OCC(O)CO` (stereo unspecified), the Potency entry in assay [1], in [2], in [3], in [4], in assay [5] and in assay [6] was “inactive” in each case. Moreover, the Potency result in assay [7], in assay [8] and in [9] was “inactive” in each case.

For the compound `CN1CC[C@]23c4c5ccc(O)c4O[C@H]2[C@@H](O)C=C[C@H]3[C@H]1C5`, in assay [1], the Potency entry was “inactive”.

As to `CCCCC(CC)COC(=O)c1c(Br)c(Br)c(Br)c(Br)c1C(=O)OCC(CC)CCCC` (stereo unspecified), the Potency entry in [1], in [2], in assay [3], in [4], in [5] and in assay [6] was “inactive” each time. For the same compound, the Potency result in assay [7], in assay [8] and in assay [9] was “inactive” each time.

Take `O=C(Cc1ccccc1)c1ccccc1`: the Potency result in assay [1], in assay [2], in [3], in assay [6], in assay [8] and in assay [9] was “inactive” each time. The Potency was 22.4 µM (active) in [4], 11.2 µM (active) in [5] and 12.6 µM (active) in assay [7].

For `O=[N+]([O-])O[C@H]1CO[C@H]2[C@@H]1OC[C@H]2O[N+](=O)[O-]`, the Potency entry in assay [1], in assay [2], in [3], in assay [4], in assay [5] and in [6] was “inactive” throughout. Further, the Potency entry in [7], in [8] and in [9] was “inactive” throughout.

Consider `CCC1(C2=NCCN2)Cc2ccccc2O1` (stereo unspecified), for which the Potency entry in assay [1], in [2], in assay [3], in [5], in assay [6] and in [7] was “inactive” in each case. The Potency entry in assay [8] and in assay [9] was “inactive” in each case. For the same compound, in assay [4], the Potency is 15.5 µM (active).

As for `CCCCC1C(=O)NC(=O)N(C2CCCCC2)C1=O` (stereo unspecified), the Potency result in [1], in assay [2], in assay [3], in assay [4], in assay [7] and in assay [8] was “inactive” each time. Besides, the Potency result in assay [9] was “inactive”. Further, the Potency in assay [5] was 27.5 µM (active).

In the case of `C[N+](C)(C)CC1CO1` (stereo unspecified), the Potency result in assay [1], in [2], in assay [3], in [4], in [5] and in [6] was “inactive” throughout. Besides, the Potency entry in assay [8] and in assay [9] was “inactive” each time.

For `C=CCc1ccccc1O`, the Potency entry in [1], in assay [2], in [3], in assay [4], in [5] and in [8] was “inactive” each time. In [9], the Potency result is “inactive”. Besides, the Potency in assay [7] was 31.7 µM (active).
